# Experimental data published in PubChem BioAssay AID1578 (Sanford-Burnham Center for Chemical Genomics, 2009).
# In all, about 290,000 compounds went through this assay and about 3,000 (1%) were called active. Rule as the data show it: active = inhibition mostly above about 36% (no sharp cut-off); inactive = mostly below about 34%. The full list was thinned out, with actives kept by preference.
# Assay: inhibition of NOD1-driven NF-kB reporter – cell-based, luminescence, uHTS, primary screen (AID 1578);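 also: HEK-293T reporter cells stimulated with the NOD1 agonist gamma-tri-DAP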
# Details: NOD1-driven NF-kB luciferase reporter cells, at 4 µM, active compounds read high
row,SMILES,inhibition
1,COc1ccc(NC(=O)c2ccc(C)cc2)cc1,-19.2% (inactive)
2,Cc1csc(CNC(=O)c2ccc(OC3CCN(CCc4ccccc4)CC3)cc2)n1,-16.3% (inactive)
3,O=C(O)c1ccc(/C=C2\CCCc3c2nc2ccccc2c3C(=O)O)cc1,-24% (inactive)
4,O=C(c1cccc(S(=O)(=O)N2CCc3ccccc3C2)c1)N1CCN(c2ccc(O)cc2)CC1,-37.3% (inactive)
5,COc1ccccc1-n1cc(-c2ccc(Br)cc2)[nH]c1=S,-0.3% (inactive)
6,c1ccc(Nc2ccnc(Nc3ccccc3)n2)cc1,8.8% (inactive)
7,O=C(O)C1CCCN1c1ncccc1[N+](=O)[O-] (stereo not given),-20.8% (inactive)
8,CC(CN1CCOCC1)OC(=O)c1ccc(C(C)(C)C)cc1 (stereo not given),68.1% (active)
9,Oc1c(Br)cc(/C=N/n2c(-c3ccccc3)n[nH]c2=S)c(O)c1Br,28.5% (inactive)
10,O=c1[nH]cnc2c1sc1nc(-c3ccccc3)c3c(c12)CCCC3,34.8% (inactive)
11,COc1cccc(NC(=O)CC(=O)c2ccc([N+](=O)[O-])cc2)c1,-3.4% (inactive)
12,Cc1ccsc1C(=O)OCc1csc(-c2ccccc2)n1,-65.5% (inactive)
13,Cc1ccc(C)c(C(=O)CN2C(=O)CCC2=O)c1,-14.2% (inactive)
14,O=C(O)CSc1nc(-c2ccccc2)cc(=O)[nH]1,-22.9% (inactive)
15,N#CC(C(=O)c1ccccc1Cl)=C1SCCCS1,-2.6% (inactive)
16,O=C(Nc1nc2ccc(F)cc2s1)c1cccs1,-59.7% (inactive)
17,CCCCS(=O)(=O)C1CCS(=O)(=O)C1 (stereo not given),-31.7% (inactive)
18,COC(=O)c1scc(C)c1NC(=O)c1ccc(Cl)cc1,-13.3% (inactive)
19,Cc1ccc2[nH]c3c(c2c1)CCCC3NCCO (stereo not given),-12.6% (inactive)
20,CCn1cc(C(=O)OCC(=O)c2cc(C)n(-c3ccccc3)c2C)c(=O)c2ccc(C)nc21,6.2% (inactive)
21,O=C(NCc1ccccc1)C1=C[C@@H](C2CC2)C[C@@H](OCCCCO)O1,-27.5% (inactive)
22,CC(=O)NCc1ccc(C(=O)CCl)s1,88.3% (active)
23,O=C(CCS(=O)(=O)Cc1ccccc1)Nc1nncs1,103% (active)
24,OC(COC(c1ccc(Cl)cc1)c1ccc(Cl)cc1)CN1CCCC1 (stereo not given),-28.8% (inactive)

row,SMILES,inhibition
1,O=c1c2c3c(sc2nc2n1CCC2)CCCCC3,-41% (inactive)
2,COc1ccc(Cl)cc1NC(=O)CCc1nnc2ccc(N3CCN(C)CC3)nn12,58% (active)
3,Cc1cnnn1-c1ccc(C(=O)CCl)cc1,19.4% (inactive)
4,S=c1[nH]cnc2scc(-c3ccccc3)c12,-0.1% (inactive)
5,Cc1ccc2c(c1)Oc1ccc(NC(=O)CCCl)cc1C(=O)N2,0.2% (inactive)
6,O=c1c(Cc2ccccc2)c(O)ccn1C1CCCCCCC1,-38.2% (inactive)
7,Cc1ccc(C(=O)NCc2ccc(F)cc2)cc1NC1=NC2CS(=O)(=O)CC2S1 (stereo not given),-41.2% (inactive)
8,O=c1c2c(nc3cc(-c4ccc(F)cc4)[nH]n13)CCC2,62.6% (active)
9,Cc1ccc(S[C@@H](CCN2CC[C@H](O)CCC2=O)c2ccccc2)cc1,-12.3% (inactive)
10,Cc1cc(=O)[nH]c(N=N/C(=N/Nc2ccc(O)cc2)c2ccccc2)n1,105% (active)
11,CCOc1ccc(C2C(C(=O)c3ccco3)=C(O)C(=O)N2CCN2CCOCC2)cc1 (stereo not given),8.2% (inactive)
12,c1csc(CNc2nc3ccccc3n2CCN2CCOCC2)c1,1.1% (inactive)
13,O=C(Cn1cncn1)NCc1ccc(Cl)cc1,66.1% (active)
14,Fc1ccc(Nc2nc(-c3ccncc3)nc3ccccc23)cc1,1.1% (inactive)
15,O=S(=O)(Nc1cc(Sc2ncn[nH]2)c(O)c2ccccc12)c1ccccc1,-1.5% (inactive)
16,CN1C(=S)SC(/[N+]([O-])=C/c2ccc(Cl)cc2)C1(C)C (stereo not given),12% (inactive)
17,Cc1nn(-c2ccccc2)nc1C(=O)NNC(=O)c1ccc(C(F)(F)F)cc1,-5.6% (inactive)
18,C=C(C(=O)O)C1CCC2(C)CCCC(C)(O)C2C1 (stereo not given),-0.6% (inactive)
19,O=[N+]([O-])c1ccc(Nc2ccccc2)c2nonc12,-7.4% (inactive)
20,CCOC(=O)/C(=N/Nc1ccccc1)N1CCCc2ccccc21,90.5% (active)
21,CCOc1ccc(NC(=O)C2CCCN(S(=O)(=O)c3ccc4c(c3)CC(C)N4C(C)=O)C2)cc1 (stereo not given),-4% (inactive)
22,CCc1ccc(NC(=O)CSc2nc3cc(C(=O)OC)ccc3c(=O)n2Cc2ccco2)cc1,-7.4% (inactive)
23,Fc1ccccc1C1c2[nH]c3ccccc3c2CCN1CCCn1cccn1 (stereo not given),43.5% (inactive)
24,Cc1ccc(SCC(=O)NCCN2C(=O)CSC2=O)c(C)c1,-23.2% (inactive)

row,SMILES,inhibition
1,Cc1ccc(F)cc1CNC(=O)c1cc(COc2ccc3ncccc3c2)on1,59.8% (active)
2,O=C(CC1NCCNC1=O)Nc1ccccc1 (stereo not given),-14.1% (inactive)
3,COc1ccc(NC(=S)NC(NC(=O)CCl)C(Cl)(Cl)Cl)c([N+](=O)[O-])c1 (stereo not given),76.4% (active)
4,CC(=O)N1c2ccc(S(=O)(=O)N3CCC(C(=O)Nc4ccccn4)CC3)cc2CC1C (stereo not given),-41.4% (inactive)
5,COc1cc(C(=O)NCc2ccc(-c3nc4ccccc4s3)cc2)cc(OC)c1OC,-45% (inactive)
6,COc1ccccc1NC(=O)CN1CCN(CC(=O)Nc2ccccc2Cl)CC1,-18.4% (inactive)
7,CCCC(=O)C1=C(O)C(C(=O)OC)C(C)(C)CC1=Nc1cccc2ccccc12 (stereo not given),53.5% (active)
8,COc1ccc(NS(=O)(=O)c2cccc(C(=O)OCC(=O)NC3CC3)c2)cc1,7.3% (inactive)
9,Cn1c(=O)n(C)c2cc(NC(=O)c3ccccc3NS(C)(=O)=O)ccc21,44.4% (inactive)
10,O=C(Cn1nnc(-c2ccc3c(c2)OCO3)n1)NCc1ccccc1,4.7% (inactive)
11,CCOc1cc(/C=C2\COc3ccccc3C2=O)ccc1OCC(=O)N(C)C,30.7% (inactive)
12,CCCCC(=O)Nc1cc(OCC)c(NC(=S)NC)cc1OCC,-5.5% (inactive)
13,Cc1ccc(/C=C2/Sc3ccccc3N(CC(=O)NCC3CCCO3)C2=O)cc1 (stereo not given),-4.1% (inactive)
14,CCCNC(=O)c1ccc(-c2nc3ccccc3s2)s1,-50.1% (inactive)
15,N#C/C(=C\C=C\c1ccccc1[N+](=O)[O-])C(=O)NCc1ccccc1,97.3% (active)
16,COc1ccc(CN2CCN(C(=O)CCC(=O)Nc3nnc(C4CCCCC4)s3)CC2)cc1F,26.9% (inactive)
17,Cc1ccc(NC(=O)CCNC(=O)c2ccco2)cc1Cl,-23.6% (inactive)
18,Cc1cc2c3c(c1)C1(C(=O)N3C(C)(C)CC2C)C(C#N)=C(N)OC2=C1C(=O)CC(C)(C)C2 (stereo not given),-22.2% (inactive)
19,Cc1ccc(/C=C/C(=O)Nc2nc3ccccc3[nH]2)cc1,-16.1% (inactive)
20,CCN(CC(=O)Nc1ccccc1Br)C1CCCCC1,-38.4% (inactive)
21,Cc1cc(C)c2nc3nc(C)c(C)cc3c(N)c2c1,-27.3% (inactive)
22,Cc1ccc(S(=O)(=O)/N=C(/c2ccccc2)N2CCOCC2)cc1,7.1% (inactive)
23,CCN(CC(=O)NCc1ccc(F)cc1)CC(=O)NC1CCCC1,-35.5% (inactive)
24,CC(C)C(=O)Nc1cccc(C(=O)Nc2ccccc2C(=O)O)c1,-0.4% (inactive)

row,SMILES,inhibition
1,COc1ccc(/C=C2\N=C(SC)N(c3ccccc3OC)C2=O)cc1,53.5% (active)
2,CCOC(=O)CSc1nc2c(sc(=S)n2Cc2ccco2)c(=O)n1-c1ccccc1,16.8% (inactive)
3,COc1cccc(CN2CCCC(C(=O)c3ccc4c(c3)OCO4)C2)c1O (stereo not given),-27.5% (inactive)
4,Cc1ccc(C(=O)Nc2ccc(-c3csc(C)n3)cc2)cc1,-53.9% (inactive)
5,Cc1c(C)c2ccc(O)c(CN3CCN(C)CC3)c2oc1=O,2% (inactive)
6,Cn1nc(C(=O)NC2CCCN(Cc3ccccc3F)C2)c2ccccc2c1=O (stereo not given),-20.9% (inactive)
7,O=C(Cn1c(=O)oc2cc(S(=O)(=O)N3CCCC3)ccc21)Nc1ccc(C(F)(F)F)cc1,8.8% (inactive)
8,CCOc1cc(N2CCOCC2)c(OCC)cc1NC(=O)c1nc2nccc(C)n2n1,-8.4% (inactive)
9,CC1c2ccccc2SC(CCCN(C)C)c2ccccc21 (stereo not given),59.5% (active)
10,O=C(/C=C\Nc1ccccc1Br)c1ccc2c(c1)OCO2,59.6% (active)
11,Cc1nn2c3ccccc3n(Cc3ccccc3)c2nc1=O,-20.5% (inactive)
12,CCCCNCc1cc(Cl)c(OCCC)c(OCC)c1,-20.5% (inactive)
13,CCn1cc(C(=O)OCC(=O)c2cc(C)n(-c3ccccc3F)c2C)c(=O)c2ccc(C)nc21,10.8% (inactive)
14,COc1ccc(C(=O)Nc2cc(C)on2)cc1[N+](=O)[O-],-31.1% (inactive)
15,COc1ccc(-n2cc(CNC3CCN(C)CC3)c(-c3cccc(F)c3)n2)cc1,14.5% (inactive)
16,Cc1oc2c(c(=O)c1C)C(=O)CC(c1ccccc1)C2 (stereo not given),-15.6% (inactive)
17,Cc1ccc(S(=O)(=O)N2c3ccccc3OCC2c2ccccc2)cc1 (stereo not given),-19.1% (inactive)
18,C=CCOc1c(Br)cc(/C=C2\SC(=Nc3ccccc3)NC2=O)cc1OC,-29.6% (inactive)
19,Cc1nnc(NC(=O)C2CCCN(S(=O)(=O)Cc3ccccc3)C2)s1 (stereo not given),-8.7% (inactive)
20,Cc1cccc(NC(=O)Cn2c(O)c(N=NC(N)=S)c3ccccc32)c1,-3.4% (inactive)
21,Cn1ncc(Cl)c1C(=O)N/N=C/c1cccc(OC2CSC2)c1,-1.4% (inactive)
22,CCOC(=O)c1c(NC(=O)C(=O)N/N=C/c2ccc(OCC)cc2)sc2c1CCCCC2,-14.4% (inactive)
23,COc1ccc(/C=C/C(O)=C2/C(=O)NC3(C)CC2c2ccccc2O3)c(OC)c1OC (stereo not given),69.9% (active)
